The values that follow come from PubChem BioAssay (NCATS).

Test [1] is described as follows: qHTS profiling of the MIPE4 collection as inhibitors of Plasmodium falciparum (3D7) proliferation (AID 743344).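 Also: scaled between DMSO vehicle wells and 0.29 µM artemisinin as full inhibition.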 Particulars: P. falciparum 3D7 in erythrocytes, SYBR Green DNA fluorescence, 72 h; at 28.5 µM. The essentials:
(§1)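 Erythrocytes infected with P. falciparum (0.3% parasitemia, 2.5% hematocrit) incubated with compounds 72 h at 37 C, 5% CO2. Lysis with saponin/Triton buffer containing SYBR Green I, overnight at room temperature in the dark; DNA fluorescence (485/535 nm) normalised to 0.29 uM artemisinin and DMSO.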
Background: Quantitative high-throughput screening tests each substance at several concentrations.

The nature of test [2]: qHTS profiling of the MIPE4 collection as inhibitors of Plasmodium falciparum (DD2) proliferation (AID 743345). Particulars: P. falciparum Dd2 in erythrocytes, SYBR Green DNA, 72 h; at 28.5 µM unless noted. The essentials:
as §1

Test [3] is described as follows: qHTS profiling of the MIPE4 collection as inhibitors of Plasmodium falciparum (DD2) proliferation (Rep 2) (AID 743346). The note with it: P. falciparum Dd2 in erythrocytes, SYBR Green DNA, 72 h; at 28.5 µM. The essentials:
as §1

Test [4] in a line: qHTS profiling of the MIPE4 collection as inhibitors of Plasmodium falciparum (HB3) proliferation (AID 743347).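 Also: plate controls were DMSO vehicle wells for no effect and artemisinin wells for full effect.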 Particulars: P. falciparum HB3 in erythrocytes, SYBR Green DNA, 72 h; at 28.5 µM. The essentials: as §1

In the case of `C[C@]12CC[C@@H]3[C@@H](CCC4=CC(=O)CC[C@@H]43)[C@@H]1CC[C@@H]2OC(=O)CCc1ccccc1`, the parasite growth, % of DMSO control in test [1] was 65.4%. The compound further gave a parasite growth remaining, % of DMSO control (lower = more inhibition) in test [2] of 83%. In test [3], the parasite growth, % of control (lower = inhibition) was 56.3%. Besides, in test [4], the growth, % of control came to 90.8%.

In test [1], `C[C@]12CC[C@H]3[C@@H](CCC4=CC(=O)CC[C@@]43C)[C@H]1CC[C@H]2OC(=O)CCC1CCCC1` returned a parasite growth, % of DMSO control of 7.86%. For the same compound, the parasite growth remaining, % of DMSO control (lower = more inhibition) in test [2] is 15.6%. Further, in test [3], the parasite growth, % of control (lower = inhibition) was 18.3%. Further, in test [4], the growth, % of control is 6.49%.

As for `O=[N+]([O-])c1ncc[nH]1`, the parasite growth, % of DMSO control in test [1] is 89%. For the same compound, the parasite growth remaining, % of DMSO control (lower = more inhibition) in test [2] was 99.8%. For the same compound, the parasite growth, % of control (lower = inhibition) in test [3] stood at 101%. Also, the growth, % of control in test [4] was 81.7%.

In turn, `Cn1cncc1[C@@](N)(c1ccc(Cl)cc1)c1ccc2c(c1)c(-c1cccc(Cl)c1)cc(=O)n2C` displayed a parasite growth remaining, % of DMSO control (lower = more inhibition) in test [2] of 33.3%.

The compound `COC1=CC(C)=C[C@@H](C)[C@@H](O)[C@@H](C)CC(C)=CC=C[C@H](OC)[C@H]([C@@H](C)[C@@H](O)[C@H](C)[C@@]2(O)C[C@@H](O)[C@H](C)[C@@H](C(C)C)O2)OC1=O` displayed a parasite growth, % of DMSO control in test [1] of 6.56%. In addition, in test [2], the parasite growth remaining, % of DMSO control (lower = more inhibition) turned out to be 6.47%. In test [3], the parasite growth, % of control (lower = inhibition) came out at 13.8%. In test [4], this compound came in with a growth, % of control of 8.98%.

In turn, `CC(C)[C@]12O[C@@H]1[C@@H]1O[C@]13[C@]1(O[C@H]1C[C@@H]1C4=C(CC[C@@]13C)C(=O)OC4)[C@H]2O` showed a parasite growth, % of DMSO control in test [1] of 56.9%. The parasite growth remaining, % of DMSO control (lower = more inhibition) in test [2] stood at 77%. Also, in test [3], the parasite growth, % of control (lower = inhibition) was found to be 49.4%. Further, the growth, % of control in test [4] came out at 44.2%.

As for `C[C@]12CC[C@H]3[C@@H](CCC4=CC(=O)CC[C@@]43C)[C@H]1CC[C@H]2O`, in test [1], the parasite growth, % of DMSO control came to 78.5%. Also, the parasite growth remaining, % of DMSO control (lower = more inhibition) in test [2] turned out to be 90.8%. Moreover, in test [3], the parasite growth, % of control (lower = inhibition) was 93.2%. Further, in test [4], the growth, % of control worked out at 86.3%.

In turn, `CC[C@H]1C=CC=CC[C@@H](C)[C@H](O)[C@@](C)(O)C(=O)[C@@H](C)[C@H](O)[C@@H](C)C(=O)[C@@H](C)[C@H](O)[C@@H](C)C=CC(=O)O[C@@H]2[C@@H](C)[C@H](CC1)O[C@]1(CC[C@H](C)[C@H](C[C@@H](C)O)O1)[C@H]2C` showed a parasite growth, % of DMSO control in test [1] of 16.9%. This compound showed a parasite growth remaining, % of DMSO control (lower = more inhibition) in test [2] of 6.38%. In test [3], the parasite growth, % of control (lower = inhibition) amounted to 20.2%. The compound further showed a growth, % of control in test [4] of 8.5%.
